The source of these data is the supplement of paper PMC10849652.

Targets with a hit are over-represented here; the source holds about 7,900 in all. About 0.6% of all pairs of compound and target were hits.

Sequence of UniProt Q15910 (Q15910 whole entry, looked up): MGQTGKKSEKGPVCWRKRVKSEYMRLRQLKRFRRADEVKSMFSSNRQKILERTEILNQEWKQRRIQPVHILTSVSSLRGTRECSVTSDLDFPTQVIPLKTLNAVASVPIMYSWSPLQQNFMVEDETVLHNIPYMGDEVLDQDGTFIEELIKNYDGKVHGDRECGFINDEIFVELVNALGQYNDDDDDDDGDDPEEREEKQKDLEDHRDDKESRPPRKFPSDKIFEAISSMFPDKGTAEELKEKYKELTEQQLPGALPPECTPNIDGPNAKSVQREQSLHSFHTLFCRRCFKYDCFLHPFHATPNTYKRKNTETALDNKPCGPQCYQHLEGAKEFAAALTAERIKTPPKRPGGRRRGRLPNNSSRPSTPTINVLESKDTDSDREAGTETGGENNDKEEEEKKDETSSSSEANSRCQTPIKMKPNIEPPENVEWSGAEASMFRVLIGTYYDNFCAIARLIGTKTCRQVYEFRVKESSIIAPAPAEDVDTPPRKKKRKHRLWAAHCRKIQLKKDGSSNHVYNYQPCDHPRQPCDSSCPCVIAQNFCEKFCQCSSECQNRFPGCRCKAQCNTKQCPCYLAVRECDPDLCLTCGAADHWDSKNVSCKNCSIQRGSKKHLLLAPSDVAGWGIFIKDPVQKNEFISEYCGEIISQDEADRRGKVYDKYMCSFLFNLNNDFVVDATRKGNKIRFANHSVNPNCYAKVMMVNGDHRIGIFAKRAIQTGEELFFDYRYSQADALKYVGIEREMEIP
Sequence of UniProt Q96G46 (Q96G46 whole entry, looked up): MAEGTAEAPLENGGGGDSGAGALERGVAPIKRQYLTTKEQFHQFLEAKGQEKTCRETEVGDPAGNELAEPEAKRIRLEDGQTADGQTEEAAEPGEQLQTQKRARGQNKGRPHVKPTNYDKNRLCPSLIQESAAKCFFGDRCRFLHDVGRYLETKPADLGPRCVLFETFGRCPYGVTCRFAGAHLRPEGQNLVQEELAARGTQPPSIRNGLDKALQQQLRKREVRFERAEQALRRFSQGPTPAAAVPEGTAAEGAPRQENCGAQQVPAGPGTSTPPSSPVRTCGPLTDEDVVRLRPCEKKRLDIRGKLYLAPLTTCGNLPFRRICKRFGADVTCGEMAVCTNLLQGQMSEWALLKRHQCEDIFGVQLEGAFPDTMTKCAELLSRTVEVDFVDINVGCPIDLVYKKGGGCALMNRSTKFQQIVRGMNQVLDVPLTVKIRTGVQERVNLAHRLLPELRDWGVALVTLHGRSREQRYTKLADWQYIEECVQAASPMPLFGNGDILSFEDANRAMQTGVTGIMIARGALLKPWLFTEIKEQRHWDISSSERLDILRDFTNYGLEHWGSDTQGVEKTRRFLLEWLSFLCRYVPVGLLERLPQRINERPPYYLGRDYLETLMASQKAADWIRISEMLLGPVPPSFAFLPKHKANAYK
Sequence of UniProt Q16254 (Q16254 whole entry, looked up): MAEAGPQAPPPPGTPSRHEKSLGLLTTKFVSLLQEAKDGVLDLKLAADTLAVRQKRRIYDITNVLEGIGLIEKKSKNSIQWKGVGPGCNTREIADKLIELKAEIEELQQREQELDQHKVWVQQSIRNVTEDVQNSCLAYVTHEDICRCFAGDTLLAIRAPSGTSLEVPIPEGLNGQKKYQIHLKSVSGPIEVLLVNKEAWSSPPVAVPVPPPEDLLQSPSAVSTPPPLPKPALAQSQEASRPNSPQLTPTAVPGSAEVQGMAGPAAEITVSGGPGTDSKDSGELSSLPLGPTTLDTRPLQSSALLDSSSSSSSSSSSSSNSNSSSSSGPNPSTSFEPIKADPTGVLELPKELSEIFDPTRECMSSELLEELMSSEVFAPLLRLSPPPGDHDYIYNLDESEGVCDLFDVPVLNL
Sequence of UniProt P41091 (P41091 whole entry, looked up): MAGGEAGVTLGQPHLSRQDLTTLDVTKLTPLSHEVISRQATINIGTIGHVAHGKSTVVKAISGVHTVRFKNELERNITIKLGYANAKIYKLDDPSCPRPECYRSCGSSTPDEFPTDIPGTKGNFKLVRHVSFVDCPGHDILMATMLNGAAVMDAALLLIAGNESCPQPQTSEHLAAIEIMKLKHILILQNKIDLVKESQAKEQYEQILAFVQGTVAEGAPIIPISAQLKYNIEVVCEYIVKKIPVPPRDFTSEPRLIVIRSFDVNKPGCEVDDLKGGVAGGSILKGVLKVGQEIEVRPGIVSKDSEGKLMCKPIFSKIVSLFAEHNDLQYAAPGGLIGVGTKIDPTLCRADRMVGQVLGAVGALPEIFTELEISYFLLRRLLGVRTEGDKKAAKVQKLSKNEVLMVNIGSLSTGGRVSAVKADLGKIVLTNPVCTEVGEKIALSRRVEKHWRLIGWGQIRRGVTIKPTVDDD
Sequence of UniProt Q9BU89 (Q9BU89 whole entry, looked up): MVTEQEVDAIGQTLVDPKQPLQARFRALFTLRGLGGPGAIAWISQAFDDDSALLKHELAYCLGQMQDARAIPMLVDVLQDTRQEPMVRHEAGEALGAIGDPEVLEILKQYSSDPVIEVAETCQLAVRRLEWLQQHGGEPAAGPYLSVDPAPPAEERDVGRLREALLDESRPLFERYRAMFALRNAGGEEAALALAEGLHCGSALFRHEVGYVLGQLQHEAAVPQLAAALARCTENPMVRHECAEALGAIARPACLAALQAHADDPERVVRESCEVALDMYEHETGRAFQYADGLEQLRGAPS
Sequence of UniProt Q01780 (Q01780 whole entry, looked up): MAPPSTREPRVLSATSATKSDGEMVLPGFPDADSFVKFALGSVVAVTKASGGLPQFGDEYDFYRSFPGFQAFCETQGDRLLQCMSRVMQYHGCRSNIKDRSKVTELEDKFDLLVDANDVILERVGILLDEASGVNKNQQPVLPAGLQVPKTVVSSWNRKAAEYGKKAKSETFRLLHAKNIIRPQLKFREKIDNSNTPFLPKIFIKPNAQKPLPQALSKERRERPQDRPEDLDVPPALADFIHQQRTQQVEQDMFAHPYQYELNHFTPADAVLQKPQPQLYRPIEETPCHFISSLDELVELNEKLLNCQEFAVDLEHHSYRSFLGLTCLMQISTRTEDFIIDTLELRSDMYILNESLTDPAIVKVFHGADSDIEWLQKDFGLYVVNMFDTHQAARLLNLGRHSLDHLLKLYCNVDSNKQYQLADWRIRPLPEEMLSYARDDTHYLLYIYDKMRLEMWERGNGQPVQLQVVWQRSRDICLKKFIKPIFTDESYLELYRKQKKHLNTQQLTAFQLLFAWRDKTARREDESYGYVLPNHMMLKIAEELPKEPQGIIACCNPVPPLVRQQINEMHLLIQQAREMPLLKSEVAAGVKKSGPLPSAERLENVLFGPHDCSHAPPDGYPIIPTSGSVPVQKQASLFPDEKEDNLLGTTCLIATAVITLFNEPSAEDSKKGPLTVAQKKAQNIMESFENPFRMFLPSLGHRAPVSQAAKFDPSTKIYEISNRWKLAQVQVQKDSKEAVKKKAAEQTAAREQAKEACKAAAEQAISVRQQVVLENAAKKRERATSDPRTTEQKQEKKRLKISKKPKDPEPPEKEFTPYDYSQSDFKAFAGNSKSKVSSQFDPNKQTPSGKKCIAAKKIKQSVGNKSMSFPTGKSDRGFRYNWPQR
Sequence of UniProt P39880 (P39880 whole entry, looked up): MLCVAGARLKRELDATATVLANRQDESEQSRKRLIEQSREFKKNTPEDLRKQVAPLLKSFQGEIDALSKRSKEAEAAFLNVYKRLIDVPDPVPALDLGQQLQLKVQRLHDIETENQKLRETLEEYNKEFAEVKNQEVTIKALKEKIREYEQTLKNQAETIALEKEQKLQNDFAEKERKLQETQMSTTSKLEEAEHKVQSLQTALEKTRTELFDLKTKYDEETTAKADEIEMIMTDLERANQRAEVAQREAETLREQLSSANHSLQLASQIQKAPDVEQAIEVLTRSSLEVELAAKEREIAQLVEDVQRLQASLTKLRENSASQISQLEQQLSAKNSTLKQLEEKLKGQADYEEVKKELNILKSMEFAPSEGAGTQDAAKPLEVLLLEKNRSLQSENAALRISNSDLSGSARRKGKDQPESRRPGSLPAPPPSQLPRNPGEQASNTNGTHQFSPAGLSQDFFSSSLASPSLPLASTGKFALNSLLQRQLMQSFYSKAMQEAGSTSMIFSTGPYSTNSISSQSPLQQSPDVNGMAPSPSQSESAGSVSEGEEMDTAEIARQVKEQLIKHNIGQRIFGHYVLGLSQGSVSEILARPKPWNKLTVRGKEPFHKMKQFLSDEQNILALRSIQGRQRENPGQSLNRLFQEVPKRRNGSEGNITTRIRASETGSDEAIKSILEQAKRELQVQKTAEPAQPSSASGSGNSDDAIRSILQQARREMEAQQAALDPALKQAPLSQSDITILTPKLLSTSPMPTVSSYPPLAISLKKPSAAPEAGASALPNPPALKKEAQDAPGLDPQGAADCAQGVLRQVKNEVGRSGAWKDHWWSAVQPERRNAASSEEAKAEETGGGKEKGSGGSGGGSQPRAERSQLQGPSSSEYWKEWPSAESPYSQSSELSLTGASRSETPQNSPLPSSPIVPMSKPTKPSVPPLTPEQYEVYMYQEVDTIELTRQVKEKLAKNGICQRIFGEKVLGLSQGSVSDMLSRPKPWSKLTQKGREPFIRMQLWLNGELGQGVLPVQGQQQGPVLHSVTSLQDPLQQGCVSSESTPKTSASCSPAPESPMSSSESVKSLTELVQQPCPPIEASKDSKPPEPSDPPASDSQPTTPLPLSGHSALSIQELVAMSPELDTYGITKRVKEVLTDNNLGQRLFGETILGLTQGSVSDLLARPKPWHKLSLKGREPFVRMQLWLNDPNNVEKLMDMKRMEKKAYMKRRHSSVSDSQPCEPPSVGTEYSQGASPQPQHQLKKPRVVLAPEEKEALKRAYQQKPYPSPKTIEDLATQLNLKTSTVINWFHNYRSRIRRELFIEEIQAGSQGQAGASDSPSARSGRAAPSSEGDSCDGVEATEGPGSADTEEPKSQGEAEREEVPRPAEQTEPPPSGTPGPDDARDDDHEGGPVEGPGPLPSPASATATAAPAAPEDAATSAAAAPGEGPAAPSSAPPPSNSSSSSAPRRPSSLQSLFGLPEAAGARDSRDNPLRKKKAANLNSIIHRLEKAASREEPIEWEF

Compound in the first assay: C1COCCN1CCN2C3=CC=CC=C3N=C2NC(=O)C4=CC(=CC=C4)[N+](=O)[O-] [IRAK-1-4 Inhibitor I]
Nature of the assay: log2 fold change, soluble protein after heating vs DMSO (PISA); higher = thermal stabilisation; K562 cells, 10 uM, 30 min; active = over 0.2 and 3.5 SD of the protein, either way, in both replicates (recomputed). Summed up: (§1)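 K562 cells at 2×10^6 cells/mL were treated for 30 min with 10 μM compound, and aliquots were heated for 3 min over 48°C-58°C before pooling. Extraction used PBS with 0.5% NP-40 at 4°C, and soluble protein was the supernatant after 21,000xg for 90 min, measured by TMTpro 16plex LC-MS/MS with channel sums equalised. Thermal stability values, relative to control samples and from duplicates, are log2 fold changes.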
Turning to EIF2AK3 (UniProt Q9NZJ5), the log2 fold change is -0.136 (inactive).

Take DCUN1D1 (UniProt Q96GG9): the log2 fold change is 0.031 (inactive).

For EIF3J isoform 2 (UniProt O75822), the log2 fold change is 0.052 (inactive).

As to DCAF10 (UniProt Q5QP82), the log2 fold change was 0 (inactive).

In the case of EIF2AK1 (UniProt Q9BQI3), the log2 fold change is -0.016 (inactive).

Regarding FAM3A (UniProt P98173), the log2 fold change was -0.028 (inactive).

With DHCR7 (UniProt Q9UBM7), the log2 fold change was -0.045 (inactive).

Consider EIF4G3 isoform 3 (UniProt O43432), for which the log2 fold change was 0.012 (inactive).

For EIF3J (UniProt O75822), the log2 fold change was 0.118 (inactive).

For the target E2F4 (UniProt Q16254), the log2 fold change was -0.025 (inactive).

Take DOHH (UniProt Q9BU89): the log2 fold change was 0.127 (inactive).

ERLIN2 (UniProt O94905): the log2 fold change was -0.089 (inactive).

On to DPYSL2 (UniProt Q16555), for which the log2 fold change was -0.003 (inactive).

ELAC1 (UniProt Q9H777): the log2 fold change is 0.028 (inactive).

For EEF1A1 (UniProt P68104), the log2 fold change was 0.133 (inactive).

EHBP1L1 (UniProt Q8N3D4): the log2 fold change was -0.044 (inactive).

For the target EXOC8 (UniProt Q8IYI6), the log2 fold change was -0.094 (inactive).

Turning to DYNC1I2 isoform 2 (UniProt Q13409), the log2 fold change is 0.012 (inactive).

Turning to DTWD1 (UniProt Q8N5C7), the log2 fold change is 0.043 (inactive).

Regarding DOLPP1 (UniProt Q86YN1), the log2 fold change was 0.008 (inactive).

For the target ERCC6 (UniProt Q03468), the log2 fold change is 0.05 (inactive).

For the target CUX1 isoform 3 (UniProt P39880), the log2 fold change is 0.019 (inactive).

Regarding DUS3L (UniProt Q96G46), the log2 fold change was 0 (inactive).

With EIF2S3 (UniProt P41091), the log2 fold change was -0.126 (inactive).

On to DDX27 (UniProt Q96GQ7), for which the log2 fold change was -0.037 (inactive).

In the case of EED, A0A5F9ZI63, the log2 fold change is -0.032 (inactive).

Turning to ELF1 (UniProt P32519), the log2 fold change is -0.12 (inactive).

As for EZH2 isoform 2 (UniProt Q15910), the log2 fold change was -0.247 (inactive).

Consider DNM2 (UniProt P50570), for which the log2 fold change was 0.022 (inactive).

For the target EXOSC10 (UniProt Q01780), the log2 fold change was 0.165 (inactive).

Turning to FAM117B (UniProt Q6P1L5), the log2 fold change is 0.238 (inactive).

As for DBN1 isoform 3 (UniProt Q16643), the log2 fold change is -0.06 (inactive).

For EIF4A1 (UniProt P60842), the log2 fold change is -0.008 (inactive).

Consider FAM241A (UniProt Q8N8J7), for which the log2 fold change was 0.011 (inactive).

Compound in the next assay: C=CC(=O)N1CCC[C@@H](n2nc(-c3ccc(Oc4ccccc4)cc3)c3c(N)ncnc32)C1 [ibrutinib]
The assay is described as above. The gist of the method: as §1
In the case of EIF2AK3 (UniProt Q9NZJ5), the log2 fold change is 0.13 (inactive).

With DCUN1D1 (UniProt Q96GG9), the log2 fold change was 0.016 (inactive).

Take EIF3J isoform 2 (UniProt O75822): the log2 fold change was 0.014 (inactive).

DCAF10 (UniProt Q5QP82): the log2 fold change is 0 (inactive).

As to DENND10 (UniProt Q8TCE6), the log2 fold change is 0.037 (inactive).

Regarding EIF2AK1 (UniProt Q9BQI3), the log2 fold change was 0.018 (inactive).

In the case of FAM3A (UniProt P98173), the log2 fold change is -0.011 (inactive).

For ELOVL5 isoform 2 (UniProt Q9NYP7), the log2 fold change was -0.075 (inactive).

As to DEGS1 (UniProt O15121), the log2 fold change was 0.049 (inactive).

DHCR7 (UniProt Q9UBM7): the log2 fold change was -0.091 (inactive).

With EIF4G3 isoform 3 (UniProt O43432), the log2 fold change is 0 (inactive).

As for EIF3J (UniProt O75822), the log2 fold change was -0.031 (inactive).

Take E2F4 (UniProt Q16254): the log2 fold change was -0.009 (inactive).

Take DOHH (UniProt Q9BU89): the log2 fold change is 0.137 (inactive).

Regarding ERLIN2 (UniProt O94905), the log2 fold change is 0.001 (inactive).

As for DPYSL2 (UniProt Q16555), the log2 fold change is 0.092 (inactive).

In the case of EEF1A1 (UniProt P68104), the log2 fold change was 0.121 (inactive).

In the case of EHBP1L1 (UniProt Q8N3D4), the log2 fold change is -0.054 (inactive).

For the target EXOC8 (UniProt Q8IYI6), the log2 fold change is -0.001 (inactive).

DYNC1I2 isoform 2 (UniProt Q13409): the log2 fold change was 0.126 (inactive).

Turning to DTWD1 (UniProt Q8N5C7), the log2 fold change is 0.014 (inactive).

Take DOLPP1 (UniProt Q86YN1): the log2 fold change was -0.017 (inactive).

Take ERCC6 (UniProt Q03468): the log2 fold change was -0.079 (inactive).

Consider CUX1 isoform 3 (UniProt P39880), for which the log2 fold change was -0.033 (inactive).

For DUS3L (UniProt Q96G46), the log2 fold change is 0.008 (inactive).

As for EIF2S3 (UniProt P41091), the log2 fold change is 0.021 (inactive).

Regarding EGR1 (UniProt P18146), the log2 fold change is 0 (inactive).

Regarding EED, A0A5F9ZI63, the log2 fold change was -0.012 (inactive).

Consider EZH2 isoform 2 (UniProt Q15910), for which the log2 fold change was -0.114 (inactive).

On to DNM2 (UniProt P50570), for which the log2 fold change was 0.017 (inactive).

Turning to EXOSC10 (UniProt Q01780), the log2 fold change is 0.033 (inactive).

DBN1 isoform 3 (UniProt Q16643): the log2 fold change is 0.099 (inactive).

With EIF4A1 (UniProt P60842), the log2 fold change was -0.022 (inactive).

On to FAM241A (UniProt Q8N8J7), for which the log2 fold change was -0.094 (inactive).

Compound in the next assay: CC(=O)c1cnc2ccc(-c3cc(Cl)c(O)c(Cl)c3)nc2c1N[C@H]1CC[C@H](CN(C)C)CC1
The description is as above. The gist of the method:
as §1
As to EIF2AK3 (UniProt Q9NZJ5), the log2 fold change is -0.369 (inactive).

Take DCUN1D1 (UniProt Q96GG9): the log2 fold change was -0.06 (inactive).

For the target EIF3J isoform 2 (UniProt O75822), the log2 fold change is -0.071 (inactive).

Turning to DCAF10 (UniProt Q5QP82), the log2 fold change is -0.006 (inactive).

In the case of DENND10 (UniProt Q8TCE6), the log2 fold change is 0 (inactive).

As for EIF2AK1 (UniProt Q9BQI3), the log2 fold change is 0.035 (inactive).

As to FAM3A (UniProt P98173), the log2 fold change is 0.028 (inactive).

With ELOVL5 isoform 2 (UniProt Q9NYP7), the log2 fold change is -0.032 (inactive).

In the case of DEGS1 (UniProt O15121), the log2 fold change was 0.066 (inactive).

In the case of DHCR7 (UniProt Q9UBM7), the log2 fold change was -0.085 (inactive).

Consider EIF4G3 isoform 3 (UniProt O43432), for which the log2 fold change is -0.074 (inactive).

In the case of EIF3J (UniProt O75822), the log2 fold change was 0.035 (inactive).

Consider E2F4 (UniProt Q16254), for which the log2 fold change was -0.073 (inactive).

Turning to DOHH (UniProt Q9BU89), the log2 fold change was 0.103 (inactive).

Take ERLIN2 (UniProt O94905): the log2 fold change was 0.058 (inactive).

For DPYSL2 (UniProt Q16555), the log2 fold change is 0.024 (inactive).

In the case of ELAC1 (UniProt Q9H777), the log2 fold change is 0.027 (inactive).

In the case of EEF1A1 (UniProt P68104), the log2 fold change is 0.05 (inactive).

For EHBP1L1 (UniProt Q8N3D4), the log2 fold change is -0.077 (inactive).

EXOC8 (UniProt Q8IYI6): the log2 fold change was 0.014 (inactive).

For the target DYNC1I2 isoform 2 (UniProt Q13409), the log2 fold change was 0.106 (inactive).

Regarding DTWD1 (UniProt Q8N5C7), the log2 fold change is 0.076 (inactive).

DOLPP1 (UniProt Q86YN1): the log2 fold change is -0.19 (inactive).

Consider ERCC6 (UniProt Q03468), for which the log2 fold change was 0.11 (inactive).

With CUX1 isoform 3 (UniProt P39880), the log2 fold change is -0.032 (inactive).

As to ELOVL7 (UniProt A1L3X0), the log2 fold change is 0.059 (inactive).

As to DUS3L (UniProt Q96G46), the log2 fold change is -0.031 (inactive).

Take EIF2S3 (UniProt P41091): the log2 fold change was -0.004 (inactive).

As for EGR1 (UniProt P18146), the log2 fold change is -1.07 (active).

As to DDX27 (UniProt Q96GQ7), the log2 fold change is 0.115 (inactive).

Consider EED, A0A5F9ZI63, for which the log2 fold change is -0.041 (inactive).

With ELF1 (UniProt P32519), the log2 fold change is 0.143 (inactive).

In the case of EZH2 isoform 2 (UniProt Q15910), the log2 fold change was 0.115 (inactive).

Take DNM2 (UniProt P50570): the log2 fold change is -0.023 (inactive).

With EXOSC10 (UniProt Q01780), the log2 fold change is 0.026 (inactive).

Turning to FAM117B (UniProt Q6P1L5), the log2 fold change is -0.593 (inactive).

DBN1 isoform 3 (UniProt Q16643): the log2 fold change is 0.061 (inactive).

Regarding EIF4A1 (UniProt P60842), the log2 fold change is -0.131 (inactive).

As for FAM241A (UniProt Q8N8J7), the log2 fold change was 0.063 (inactive).
